Reference: PubChem BioAssay (NCI)
This is part of a sample that, as a whole, favours compounds with a hit. Of some 83,000 tested, about 20% had one in any assay.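 Testing used 96-well plates and a 48-hour single-concentration exposure. Example: -40 means 40% of the starting cells died.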 Activity calls are given as the source filed them. The calls were made as follows: active = growth percent below 10; inactive = the rest.

test system: OVCAR-3 ovarian; test: NCI-60 one-dose screen, 48 h (100 = growth as untreated, 0 = no growth, -100 = all killed); conditions: 10 µM

Row | Structure (SMILES) | growth
1 | c1ccc([C@H]2CN3CCSC3=N2)cc1 | 111% (inactive)
2 | NC(=O)SCC(=O)Nc1ccc(S(N)(=O)=O)cc1 | 107% (inactive)
3 | Cc1nc2ccc(CN(C)c3ccc(C(=O)N[C@@H](CCC(=O)O)C(=O)O)s3)cc2c(=O)[nH]1 | 57.3% (inactive)
4 | COc1cc(Cc2cc(-c3ccc(Cl)cc3)n[nH]c2=O)ccc1O | 96.1% (inactive)
5 | CN(C)C(=S)N/N=C\C=N/NC(=S)N(C)C | 9.87% (active)
6 | COc1ccc(N=C2C(=Nc3ccc(OC)cc3)N(c3ccc(N(C)C)cc3)C(=S)N2c2ccc(OC)cc2)cc1 | 106% (inactive)
7 | COC(=O)[C@@H]1[C@H](O)[C@H](C)[C@H](O)[C@@](C)(O)/C=C\C=C(C)C(=O)Nc2c(C)c(OC(C)=O)c3c(c2O)C(=O)C(C)=C2OCOC(=C23)C(C)=C[C@@](C)(O)[C@H](O)[C@@H](C)[C@H]1OC(C)=O | 112% (inactive)
8 | COc1cccc(C2C3=C(COC3=O)N(CCO)c3cc(OC)ccc32)c1 (stereo not drawn) | -50% (active)
9 | CCc1ccc2c(c1)N(CCO)C1=C(C(=O)OC1)C2c1ccccc1 (stereo not drawn) | 111% (inactive)
10 | CO/N=C(/C(=O)NC1C(=O)N2C(C(=O)O)=C(COC(N)=O)CSC12)c1ccco1 (stereo not drawn) | 122% (inactive)
11 | COc1ccc(N2C(=O)C3c4[nH]c5ccc(OCc6ccccc6)cc5c4C4CCC(C(C)C)CC4C3C2=O)cc1 (stereo not drawn) | 109% (inactive)
12 | CCN(CC)CCNC(=O)c1ccc(NC(C)=O)cc1 | 121% (inactive)
13 | CCOC(=O)C1CCc2c(ccc3ccccc23)N1CCC#N (stereo not drawn) | 115% (inactive)
14 | CN(C)CCN1C(=O)c2cccc3cc(N)cc(c23)C1=O | 56.2% (inactive)
15 | COc1ccc2c(c1)nc(N)c1c3cccnc3cn21 | 20.4% (inactive)
16 | O=C(/C=C/c1cc2ccccc2[nH]c1=O)c1ccc2c(c1)OCO2 | 102% (inactive)
17 | CCCC1(CC(=O)O)OCCc2c1[nH]c1ccccc21 (stereo not drawn) | 109% (inactive)
18 | C=C(Cl)[C@@](Cl)(CBr)CC[C@@H](Br)C(C)(C)Cl | -96.2% (active)

Row | Structure (SMILES) | growth
19 | CC[C@H](C)C(=O)O[C@H]1CCC=C2C=C[C@H](C)C(CCC3C[C@@H](O)CC(=O)O3)[C@H]21 (stereo partly drawn) | 112% (inactive)
20 | CC1CN(Cc2ccccc2)C(=O)NC1=O (stereo not drawn) | 135% (inactive)
21 | Cc1cccc2c(NCCN(C)C)c3cccc(C(=O)NCCN(C)C)c3nc12 | 13.9% (inactive)
22 | O=C(CCCCCCC(=O)Nc1cccnc1)NO | 25.1% (inactive)
23 | O=C1OCC2=C1C(c1cccc(Br)c1)c1cc3c(cc1N2CCO)CCC3 (stereo not drawn) | -62.5% (active)
24 | O=C(CNC(=O)OCc1ccccc1)NCC(=O)Oc1ccc([N+](=O)[O-])cc1 | 111% (inactive)
25 | CC(C)C[C@H](NC(=O)[C@H](Cc1cccc2ccccc12)NS(=O)(=O)c1cccc2cccnc12)B(O)O | -77.1% (active)
26 | Cc1cc(C)c(NC(=O)c2sc3nc4c(cc3c2N)C(=O)CCC4)c(C)c1 | 13.2% (inactive)
27 | COc1cc(NC(=O)CSc2nc3ccccc3c(=O)n2CCc2ccccc2)cc(OC)c1OC | -30.6% (active)
28 | CCOCCOCCOCCOCCOCCOCCOCCOCCOCCO (tested in a mixture with another compound) | -16.8% (active)
29 | COc1cc(OC)cc(-c2cncn2-c2ccc(-c3nc4cc(OC)cc(OC)c4s3)cc2)c1 | 20.3% (inactive)
30 | COc1ccc(OC)c2c1C(=O)CC2C (stereo not drawn) | 101% (inactive)
31 | Nc1ncn(C2OC(CO)C(O)C2O)c(=O)n1 (stereo not drawn) | -13.7% (active)
32 | N#Cc1c(C#N)c(SSc2c(C#N)c(C#N)c(N)n2-c2ccccc2)n(-c2ccccc2)c1N | 127% (inactive)
33 | CCCCCCCCCCCCCCCCCCOCC(COCCOCC[N+]1(CCCCCC(=O)[O-])CCCC1)Oc1ncccn1 (stereo not drawn) | 62.6% (inactive)
34 | O=C1NC(=O)N(Cc2ccccc2)CC1Br (stereo not drawn) | 92.9% (inactive)
35 | C=C(NC(=O)C(=C)NC(=O)c1csc(C2=NC3c4csc(n4)C4NC(=O)c5csc(n5)C(C(C)(O)C(C)O)NC(=O)C5CSC(=N5)/C(=C/C)NC(=O)C(C(C)O)NC(=O)c5csc(n5)C3(CC2)NC(=O)C(C)NC(=O)C(=C)NC(=O)C(=C)NC(=O)C(C(C)C)NC2C=Cc3c(C(C)O)cc(nc3C2O)C(=O)OC4C)n1)C(N)=O (stereo not drawn) | 13.4% (inactive)
36 | O=C1ON=[N+](c2ccc(Cc3ccc([N+]4=NOC(=O)C4CN4CCOCC4)cc3)cc2)C1CN1CCOCC1 (stereo not drawn) | 89.1% (inactive)

test system: HS 578T breast; test: as above; conditions: 10 µM

Row | Structure (SMILES) | growth
37 | c1ccc([C@H]2CN3CCSC3=N2)cc1 | 85.7% (inactive)
38 | NC(=O)SCC(=O)Nc1ccc(S(N)(=O)=O)cc1 | 99.6% (inactive)
39 | Cc1nc2ccc(CN(C)c3ccc(C(=O)N[C@@H](CCC(=O)O)C(=O)O)s3)cc2c(=O)[nH]1 | 73.2% (inactive)
40 | COc1ccc(OC)c(/C=C/c2nc(SCc3ccccc3)n(-c3ccc(Cl)cc3)n2)c1 | -2.4% (active)
41 | COc1cc(Cc2cc(-c3ccc(Cl)cc3)n[nH]c2=O)ccc1O | 73.2% (inactive)
42 | CN(C)C(=S)N/N=C\C=N/NC(=S)N(C)C | 74.5% (inactive)
43 | COC(=O)[C@@H]1[C@H](O)[C@H](C)[C@H](O)[C@@](C)(O)/C=C\C=C(C)C(=O)Nc2c(C)c(OC(C)=O)c3c(c2O)C(=O)C(C)=C2OCOC(=C23)C(C)=C[C@@](C)(O)[C@H](O)[C@@H](C)[C@H]1OC(C)=O | 110% (inactive)
44 | COc1cccc(C2C3=C(COC3=O)N(CCO)c3cc(OC)ccc32)c1 (stereo not drawn) | 15.5% (inactive)
45 | CCc1ccc2c(c1)N(CCO)C1=C(C(=O)OC1)C2c1ccccc1 (stereo not drawn) | 125% (inactive)
46 | CO/N=C(/C(=O)NC1C(=O)N2C(C(=O)O)=C(COC(N)=O)CSC12)c1ccco1 (stereo not drawn) | 116% (inactive)
47 | COc1ccc(N2C(=O)C3c4[nH]c5ccc(OCc6ccccc6)cc5c4C4CCC(C(C)C)CC4C3C2=O)cc1 (stereo not drawn) | 92.7% (inactive)
48 | CCN(CC)CCNC(=O)c1ccc(NC(C)=O)cc1 | 99.8% (inactive)
49 | CN(C)CCN1C(=O)c2cccc3cc(N)cc(c23)C1=O | 57.6% (inactive)
50 | COc1ccc2c(c1)nc(N)c1c3cccnc3cn21 | 43.1% (inactive)
51 | CN1CC[C@@H](c2c(O)cc(O)c3c(=O)cc(-c4ccccc4Cl)oc23)[C@@H](O)C1 | 12.9% (inactive)
52 | O=C(/C=C/c1cc2ccccc2[nH]c1=O)c1ccc2c(c1)OCO2 | 93.8% (inactive)
53 | CCCC1(CC(=O)O)OCCc2c1[nH]c1ccccc21 (stereo not drawn) | 101% (inactive)
54 | C=C(Cl)[C@@](Cl)(CBr)CC[C@@H](Br)C(C)(C)Cl | -29% (active)
55 | CC[C@H](C)C(=O)O[C@H]1CCC=C2C=C[C@H](C)C(CCC3C[C@@H](O)CC(=O)O3)[C@H]21 (stereo partly drawn) | 59.4% (inactive)

Row | Structure (SMILES) | growth
56 | CC1CN(Cc2ccccc2)C(=O)NC1=O (stereo not drawn) | 108% (inactive)
57 | Cc1cccc2c(NCCN(C)C)c3cccc(C(=O)NCCN(C)C)c3nc12 | 10.2% (inactive)
58 | O=C(CCCCCCC(=O)Nc1cccnc1)NO | 34.6% (inactive)
59 | O=C1OCC2=C1C(c1cccc(Br)c1)c1cc3c(cc1N2CCO)CCC3 (stereo not drawn) | 6.91% (active)
60 | O=C(CNC(=O)OCc1ccccc1)NCC(=O)Oc1ccc([N+](=O)[O-])cc1 | 137% (inactive)
61 | CC(C)C[C@H](NC(=O)[C@H](Cc1cccc2ccccc12)NS(=O)(=O)c1cccc2cccnc12)B(O)O | -18.8% (active)
62 | Cc1cc(C)c(NC(=O)c2sc3nc4c(cc3c2N)C(=O)CCC4)c(C)c1 | 17.7% (inactive)
63 | COc1cc(NC(=O)CSc2nc3ccccc3c(=O)n2CCc2ccccc2)cc(OC)c1OC | 36.6% (inactive)
64 | CCOCCOCCOCCOCCOCCOCCOCCOCCOCCO (tested in a mixture with another compound) | 39.6% (inactive)
65 | COc1cc(OC)cc(-c2cncn2-c2ccc(-c3nc4cc(OC)cc(OC)c4s3)cc2)c1 | 50.3% (inactive)
66 | COc1ccc(OC)c2c1C(=O)CC2C (stereo not drawn) | 98.2% (inactive)
67 | Nc1ncn(C2OC(CO)C(O)C2O)c(=O)n1 (stereo not drawn) | 3.64% (active)
68 | N#Cc1c(C#N)c(SSc2c(C#N)c(C#N)c(N)n2-c2ccccc2)n(-c2ccccc2)c1N | 99.6% (inactive)
69 | CCCCCCCCCCCCCCCCCCOCC(COCCOCC[N+]1(CCCCCC(=O)[O-])CCCC1)Oc1ncccn1 (stereo not drawn) | 65.6% (inactive)
70 | O=C1NC(=O)N(Cc2ccccc2)CC1Br (stereo not drawn) | 114% (inactive)
71 | C=C(NC(=O)C(=C)NC(=O)c1csc(C2=NC3c4csc(n4)C4NC(=O)c5csc(n5)C(C(C)(O)C(C)O)NC(=O)C5CSC(=N5)/C(=C/C)NC(=O)C(C(C)O)NC(=O)c5csc(n5)C3(CC2)NC(=O)C(C)NC(=O)C(=C)NC(=O)C(=C)NC(=O)C(C(C)C)NC2C=Cc3c(C(C)O)cc(nc3C2O)C(=O)OC4C)n1)C(N)=O (stereo not drawn) | 22% (inactive)
72 | O=C1ON=[N+](c2ccc(Cc3ccc([N+]4=NOC(=O)C4CN4CCOCC4)cc3)cc2)C1CN1CCOCC1 (stereo not drawn) | 64% (inactive)
73 | C/C(=N\Nc1nc2ccccc2s1)c1ccncn1 | 73.5% (inactive)
